Measurements taken from ChEMBL document CHEMBL4513216, “Probing the Open Global Health Chemical Diversity Library for Multistage-Active Starting Points for Next-Generation Antimalarials” (ACS Infect Dis, 2020).
Hit rate of the full screen: of about 65,000 compounds, about 2,100 (3.2%) showed an effect of 50% or more. The median lay at about -52%. This excerpt belongs to a sample that is enriched for strong results.

What follows are molecules tested on Plasmodium falciparum (assay: Screen against P. falciparum Asexual Blood Stage (ABS), at 5uM). Details: tested at 5 uM.
Type: functional, Dd2

Compound | INHIBITION [%]
COc1ccccc1CNC(Cc1cccs1)c1nc(C)cs1 (stereo not drawn) | -11.1
Cn1cnc2c1CCN(Cc1csc(-c3ccccc3)n1)C2 | -10.7
Cc1ccc(C(C)C(=O)N2CCCN(Cc3cscn3)CC2)cc1 (stereo not drawn) | 57
N#Cc1cc(F)ccc1CN1CCCC1Cn1cccn1 (stereo not drawn) | -48.4
CCCc1nc2c(c(C)c(C)n2Cc2cccnc2)c(N)c1CC | 65
Cc1cccc(Nc2ccc(C3CCN(Cc4ncc[nH]4)CC3)nc2)n1 | 51.8
CN1CCCN(c2nccc(-c3cc(C(=O)O)ccn3)n2)CC1 | -113
N#Cc1cccnc1N1CCC(Nc2ccccc2)C1 (stereo not drawn) | -76.7
c1cn(Cc2ccc(N3CCCN(C4CCCC4)CC3)nc2)cn1 | -80
N#Cc1cccc(OCCN2CCCC2C(=O)N2CCSCC2)c1 (stereo not drawn) | 51.9
OC[C@H]1CN(Cc2c(Cl)cncc2Cl)C[C@H]1CN1CCCCCC1 | 12.6
O=C(NC1CCCC1)c1nc(COc2ccc3c(c2)OCO3)no1 | -118
O=C(CCn1cccn1)N1CCN(CC(F)F)CC1 | -177
Cc1ccc(NC2(C(=O)N3CCn4cncc4C3)CCCCC2)cc1C | 64.5
CN1CCOC(CNCc2csc(C3CCCCC3)n2)C1 (stereo not drawn) | 58.6
COC[C@@H]1CC[C@H]2[C@H](CCN2S(=O)(=O)c2ccc(C)cc2)O1 | -3.1
CC1CCN(c2nc3c(cnn3-c3ccccc3)c(=O)[nH]2)CC1 | -6.59
Cc1cc2c(cc1Cl)C=CC1(CCN(CC(=O)N3CCCC3)CC1)O2 | 59.9
Cc1cc(CN(C)Cc2ncc(-c3ccccc3)o2)no1 | -107
Cc1ccc(CN2CC[C@@H]3[C@@H](CO[C@H]3CN3CCN(C)CC3)C2)cc1 | -1.6
NC(=O)c1cccc(CN2CCc3c(ncn3C3CC3)C2)c1 | -158
Cn1cc(CN2CCCC3(COCCN(Cc4c[nH]nn4)C3)C2)cn1 (stereo not drawn) | -58.4

Compound | INHIBITION [%]
CCCN(C(=O)c1cnccn1)c1nc2c(s1)CCc1c-2cnn1C | -28.8
Cc1cccc(N2CC[C@H]3CO[C@H](CN(C)Cc4ccco4)[C@H]3C2)n1 | 50.7
NCC1Cc2cc(-c3cncc(C(=O)N4CCOCC4)n3)cc(Cl)c2O1 (stereo not drawn) | -15.2
COCCN(Cc1sccc1C)C(=O)COc1ccccc1O | -65.9
O=C(NC1CCCC1)c1cc2c(s1)CCN2C(=O)c1ccccc1 | -63.7
Cc1cnc(N2C[C@H]3CCCC(N(C)Cc4ccccn4)[C@H]3C2)nc1 (stereo partly drawn) | -4.92
COc1ccc2[nH]cc(-c3ccnc(N4CCC(C)CC4)n3)c2c1 | -172
CN1C(=O)CN(C(=O)c2ccc(=O)n(C)c2)c2ccccc21 | -50.5
CCc1ccc(S(=O)(=O)NCC2CCN(c3cnccn3)CC2)s1 | -103
CN(C)C(CNCc1nc(-c2ccsc2)no1)c1cccs1 (stereo not drawn) | 12.3
Cc1ccc(CN(CCCN(C)C)Cc2cnc(C)n2C)o1 | -17.8
CC1CCCN1C1CCN(C(=O)c2cccc(F)c2)CC1 (stereo not drawn) | -14.6
CC(NC1CCN(CCS(C)(=O)=O)CC1)c1ccc(Cl)cc1 (stereo not drawn) | 58.2
CC(C)CCN1CCc2nc(N3CCOCC3)nc(NC(C)C)c2C1 | 8.26
Cn1ccnc1C(O)(CCNCc1ccco1)C(F)(F)F (stereo not drawn) | 64.6
CCOC(=O)C1CCN(c2cc(C(=O)N3CCOCC3)nc(C)n2)CC1 | -5.84
O=C(C1CCCC1)N1CCC(C2CCN(Cc3ccc(Cl)cc3)C2)CC1 (stereo not drawn) | 64.3
O=C(CO)N1CCCC2(CCN(c3ccsc3)C2=O)C1 (stereo not drawn) | -104
Cc1cc2ccccc2n1CCC(=O)N1CCCC2(CC1)CNC(=O)O2 (stereo not drawn) | 21.3
CN(Cc1ccco1)[C@@H]1CN(Cc2cnn(C)c2)[C@@H]2CCCO[C@H]12 | 27.3
CNS(=O)(=O)CCCN(C)Cc1cc(C)ccc1OC | 26.6
Cn1cc(NC(=O)N2CCC(c3ccccc3)CC2)ccc1=O | -187

Compound | INHIBITION [%]
CS(=O)(=O)CCNC(=O)Nc1sc2ccccc2c1Cl | -95
CCCn1ccnc1CN1CCc2[nH]cnc2C1Cc1ccccc1 (stereo not drawn) | 66.5
COc1ccc(CN2CCC3(CCN(c4cccnc4)C3=O)C2)cc1 (stereo not drawn) | -23.2
N#CC1CCCN(c2ncnc3c2CCN(Cc2ccccc2)CC3)C1 (stereo not drawn) | -71.7
COc1cccc(CN2C[C@@H]3COC[C@]3(COCc3ccccn3)C2)c1 | 61
Cc1cc(C(=O)N2CCCCC2C)ccc1NC(=O)N1CCOCC1 (stereo not drawn) | -137
O=C(O)c1cccnc1CN1CCCC1CCc1ccccc1 (stereo not drawn) | -78
CCCc1cc(CNC2CCN(c3cc(C)nc(N)n3)CC2)on1 | -44.2
CCOc1ccc(NC(=O)NCCS(=O)(=O)CC)cc1C | 4.65
Cc1nc(C)n(CC2CCCN2Cc2nc(-c3cccs3)no2)n1 (stereo not drawn) | 23.3
CCc1nnc2n1CCN(Cc1ccc3c(c1)OCCO3)C2 | -83
Cn1nc(C(=O)N2CCSCC2)cc1NC(=O)c1ccco1 | -104
CCn1cc2c(n1)CN(Cc1ccc(C)o1)CC2COCC1CC1 (stereo not drawn) | -68.6
CCn1ccc(-c2cc(NCCCOc3ccccc3C)nc(C)n2)n1 | -2.89
Cc1ncnc2c1CCN(S(=O)(=O)C1CC1)CC2 | -47.1
COc1c(CNCc2ccnc(N3CCCC3)c2)c(C)nn1C | -64.4
Cc1cc(CN(C)c2nc(-c3ccccn3)nc3c2CCNCC3)n[nH]1 | 69.2
O=C(c1cccs1)N1CCCC2(COCCN(c3cccnc3)C2)C1 (stereo not drawn) | 4.74
Cn1c(=O)c2c(n3ncnc13)NC(=O)CC2c1cccc(Br)c1 (stereo not drawn) | -61.2
CSCCN1CCC(NC(=O)c2cccc(C3CCCNC3)c2)CC1 (stereo not drawn) | -131
Cc1ncc2c(n1)CN(CC(=O)Nc1ccc(Cl)cn1)CC2 | 6.47
Cc1nc(C)c(C(C)NCc2c(C)nn(CC(C)C)c2N(C)C)s1 (stereo not drawn) | -40.1

Compound | INHIBITION [%]
CCOCc1cncc2c1CCN(C(=O)c1cscn1)C2 | -43.3
O=C(Nc1ccccc1)C1CN(Cc2ccco2)CC12CCOCC2 (stereo not drawn) | -3.58
CCNC(=O)[C@@H]1C[C@@H](N)CN1Cc1ccc(Sc2ccc(C)cc2)o1 | 63.9
Cn1cc(CNCCOc2ccc(F)c(F)c2)c(-c2cccnc2)n1 | 54.4
Cc1ccc2nc(C3CCCN3Cc3csc(C)n3)[nH]c2c1 (stereo not drawn) | 65.7
O=C(Cn1cc(I)cn1)N1CCCCCC1 | -34.7
COc1cc(CNCc2ccc(NC(=O)NC(C)C)cc2)cc(OC)c1 | -65.3
Cc1nc(-c2cc(F)c3c(c2)CC(CN)O3)c[nH]1 (stereo not drawn) | 53.7
Cc1ccc2c(ccn2CC(=O)NC[C@@H]2CCCN3CCCC[C@H]23)c1 | 49
CCC1(CC)Cc2ccccc2-c2nc(NCCO)[nH]c(=O)c21 | 1.11
Cc1cc(C)cc(CN2CCC3(CC2)CC(Nc2ncccn2)CO3)c1 (stereo not drawn) | 60.2
CCc1ccc2nc(C)cc(C(=O)N[C@@H]3CNC[C@H]3O)c2c1 | -22
CSCc1noc(CNC(=O)C2CCN(C3CCCCC3)CC2)n1 | -24.2
Clc1cccc(C(CNc2ncccn2)N2CCOCC2)c1 (stereo not drawn) | -57
COCCNC(=O)C1(Cc2ccccc2-c2ccncc2)CCOCC1 | -10.1
CN(C)[C@@H]1CN(Cc2ccccn2)C[C@H]1c1cn(C)c2ccccc12 | 52.6
Cc1ccc(S(=O)(=O)N2CCCCC(N3CCN(C)CC3)C2)cc1F (stereo not drawn) | 39.6
O=C(NCc1ccc2c(c1)CCCO2)c1ccc(C2CCNC2)cc1 (stereo not drawn) | -95.6
Cc1cc(NCCNS(=O)(=O)c2cn(C)nc2C)c2ccccc2n1 | 3.35
CCn1nc2c(cc1=O)CN(Cc1nc(CCOC)no1)CC2 | -151
Cc1cc(C)n(C2CN(CC(=O)N(C)Cc3cnn(C)c3)C2)n1 | -98.1
Fc1ccc(NC2CCCN(Cc3ccncc3)C2)cc1 (stereo not drawn) | -65.4

Compound | INHIBITION [%]
Cc1nc(C(=O)N2CCOCC2)cc(N2CCC(C(N)=O)CC2)n1 | -45.2
CC1(c2ccccc2)CCCN(Cc2nnc(-c3cccnc3)o2)C1 (stereo not drawn) | -119
O=C(CC1CC1)N1C[C@H]2CN(CC3CC3)C(=O)[C@H]2C1 | -64.7
CNC(=O)c1cc2c(nc1NCC(C)C)CCN(c1ncccn1)CC2 | -98.4
Cc1occc1C(=O)N1C[C@@H]2OCCN(CCN3CCCC3)[C@@H]2C1 | -86.8
COc1ccccc1CN1C[C@@H]2COC[C@]2(COc2cccnc2)C1 | 52.9
CC(C)C(=O)N1CCC2(CC1)COCCN2Cc1ccc(F)cc1 | -29.9
CCOCC(=O)NCC(Cc1cccc(F)c1)N1CCCCC1=O (stereo not drawn) | -88
O=S(=O)(C1CC1)N1CC[C@]2(C[C@@H](Oc3ncccc3F)CO2)C1 | -24.1
Cc1cccc(CN2CCCC2c2cncc(Nc3nncs3)n2)c1 (stereo not drawn) | 52.5
CN1CCN(Cc2cccnc2)C2(CCN(c3ncccn3)C2)C1=O (stereo not drawn) | -162
O=C1C[C@@H]2CC[C@H](CN1)N2C(=O)Cc1ccsc1 | -114
CCc1ccc(C(C)NC(=O)CN(C)Cc2ccc(C)o2)cc1 (stereo not drawn) | 13.3
O=C(c1ccc[nH]1)N1C[C@H](OCc2ccccn2)[C@H]2COC[C@H]21 | -89.2
O=C(N1CCCC1)N1CCC2(CCCN(CCOc3ccccc3)C2)C1 (stereo not drawn) | -1.79
NCC(=O)N1CCCC1c1nccnc1Nc1ncccn1 (stereo not drawn) | -91.6
CC(=O)N1CCC(NC(=O)N(C)Cc2c(C)noc2C)CC1 | 51.4
CSc1ccc(CNC(c2ccccc2F)c2nccn2C)cc1 (stereo not drawn) | -98
Cc1ccc(N2CCc3ncnc(C4CC4)c3CC2)nn1 | -150
CN(C)S(=O)(=O)NC1CCCc2c1cnn2-c1ccc(C(C)(C)C)cc1 (stereo not drawn) | -174
